Screening data as filed in PubChem BioAssay.
RMI FANCM FP: RMI-FANCM interaction inhibition; Fluorescence polarization, RMI core complex with F-MM2 peptide; stronger effect = lower value; FP signal (polarization) at 33 µM; actives 0.58% (n = 70,000); in the data active means FP signal below about 40
Numbers stand for hits; 0 = inactive; ! = not active in a repeat. This is one part of a sample in which hits are shown more often than they occur.

SMILES	RMI FANCM FP
COc1c2c(cc3c1OCO3)C13C=C[C@H](OC)CC1N(C2)CC3O (some centres not stated)	0
Oc1ccc2c3c1OC1[C@@H](O)CC[C@@]4(O)[C@@H](C2)N(CC2CCC2)CC[C@]314 (some centres not stated)	0
Cc1[nH]c2ccc(O)cc2c1CCN	0
COc1ccccc1OCC(=O)N1CCN(Cc2nc(C3CC3)cs2)CC1	0
CN(C)CCN(C(=O)COc1ccc(Cl)cc1Cl)c1nc2cc3c(cc2s1)OCCO3	0
CCN(CC)C(=O)N[C@@H]1C=C2c3cccc4[nH]cc(c34)C[C@H]2N(C)C1	0
CN(C)C(=O)ONC(=O)Cc1ccccc1	0
CSc1nc2ccccc2c(=O)n1-c1ccc2c(c1)OCCO2	0
Cc1ccc(/C=C2/CC3C4CCC5CCCCC5(C)C4CCC3(C)C2=O)o1 (configuration not stated)	0
CC[C@@H](C(N)=O)N1CCCC1=O	26
CN(C)CCN(C(=O)COc1ccccc1)c1nc2ccc(S(C)(=O)=O)cc2s1	0
CO[C@@H]1C[C@H](O[C@H]2CC[C@]3(C)C4CC[C@]5(C)[C@@H](C6=CC(=O)OC6)CC[C@]5(O)[C@@H]4CC[C@]3(O)C2)O[C@H](C)[C@@H]1O (some centres not stated)	0
O=C(Nc1ccc(Br)cc1C(=O)c1ccccc1Cl)c1cccs1	0
CNC(=O)O/N=C(/c1cccs1)C1CC1	0
COc1cc(CCN)ccc1O	0
COc1ccc(-c2csc(CN3CCN(C(=O)Cc4ccc(F)cc4)CC3)n2)cc1	0
Cc1c(O)c(C(=O)CC(C)C)c2oc3c(C(=O)CC(C)C)c(O)c(C)c(O)c3c2c1O	0
Cc1nc(S(=O)(=O)N2CCCCC2c2cccnc2)cn1C (configuration not stated)	0
Cc1cc(O)c(C(=O)Nc2cccc(Cl)c2)c(=O)n1Cc1ccccn1	0
C=C(C)[C@H]1Cc2c(ccc3c2O[C@@H]2COc4cc(OC)c(OC)cc4[C@@H]2C3=O)O1	0
COc1cc2c(cc1OC)[C@@H]1C(=O)c3ccc(OC)c(CC=C(C)C)c3O[C@@H]1CO2	29
C[C@@H]1C(=O)O[C@H]2[C@H]1CC[C@@]1(C)C=CC(=O)[C@@]3(C)O[C@@]213	31!
CC[C@@H](CO)NC(=O)[C@@H]1C=C2c3cccc4[nH]cc(c34)C[C@H]2N(C)C1	4!
c1ccc2[nH]ncc2c1	0
COc1cc2c(cc1OC)[C@@H]1C(=O)c3ccc4c(c3O[C@@H]1CO2)CC(C(C)C)O4 (some centres not stated)	0
NCCc1cccc(O)c1	19
COC(=O)[C@]1(C)CC[C@]2(C)CC[C@]3(C)C4=CCc5c(cc(O)c(O)c5C)[C@]4(C)CC[C@@]3(C)C2C1 (some centres not stated)	13
O=C1NC(=O)C(=Cc2ccc(Br)s2)C(=O)N1	0
N#CC1(O)CN2CCC1CC2 (configuration not stated)	0
CC[C@@H](CO)NC(=O)[C@@H]1C=C2c3cccc4c3c(cn4C)C[C@H]2N(C)C1	0
